VACV Venus inh = vaccinia inhibition (Venus reporter) | Vaccinia virus Venus reporter expression, fluorescence | Potency, µM (titrated, usually from 36.5 µM), inactives show top-dose activity change, negative = inhibition, most hits filed as inhibitors | hit rate 0.46% among 330,000 | AID 720580; calls by dose curve; tested in A549 cells; further: potency means the concentration at half of the fitted maximal effect; nearly all actives have a fitted effect of over 30% in size
Tb PYK inh = T. brucei pyruvate kinase inhibition. TbPYK enzyme, Kinase-Glo Plus ATP luminescence, 45 min. Potency, µM (titrated, usually from 76.8 µM), inactives show top-dose activity, negative = inhibition, most hits filed as inhibitors. hit rate 0.12% among 410,000. AID 624173; further: potency means the concentration at half of the fitted maximal effect; nearly all actives have a fitted effect of over 50% in size
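Glycolytic pyruvate kinase of T. brucei was incubated with substrate, test compound and 130 uM ADP for 45 minutes at room temperature. Luminescent Kinase-Glo Plus signal was measured after 10 minutes.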
VACV mCherry inh = vaccinia inhibition (mCherry reporter); Vaccinia virus mCherry reporter infection, fluorescence; hit rate 0.63% among 310,000; Potency, µM (series often up to 36.5 µM), inactives show at the highest dose activity change, negative = inhibition, actives largely listed as inhibitors; AID 720579; calls by dose curve; tested in A549 cells; further: potency means the concentration at half of the fitted maximal effect; nearly all actives have a fitted effect of over 35% in size
LmPK inhibitor = blocks Leishmania mexicana pyruvate kinase activity. AID 1721. purified LmPK, Kinase-Glo ATP luminescence, 1 h. Potency, µM (series often up to 57.5 µM), inactives show top-dose activity change, negative = inhibition, usual class: inhibitors. hit rate 0.37% among 290,000; further: potency means the concentration at half of the fitted maximal effect
Target sequence (Q27686 whole entry, looked up): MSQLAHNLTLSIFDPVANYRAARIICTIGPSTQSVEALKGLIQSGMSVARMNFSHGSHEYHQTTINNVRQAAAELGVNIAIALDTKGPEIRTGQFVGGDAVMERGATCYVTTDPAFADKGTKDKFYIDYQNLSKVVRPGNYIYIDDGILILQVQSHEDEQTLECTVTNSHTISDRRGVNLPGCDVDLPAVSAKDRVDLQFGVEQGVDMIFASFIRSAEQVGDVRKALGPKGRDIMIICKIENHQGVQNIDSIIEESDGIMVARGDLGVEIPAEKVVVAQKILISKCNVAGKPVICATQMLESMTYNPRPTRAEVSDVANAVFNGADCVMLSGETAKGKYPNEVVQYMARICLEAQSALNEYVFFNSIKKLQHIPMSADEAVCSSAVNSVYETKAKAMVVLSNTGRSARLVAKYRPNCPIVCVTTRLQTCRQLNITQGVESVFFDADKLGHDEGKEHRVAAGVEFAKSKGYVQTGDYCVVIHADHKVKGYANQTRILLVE
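ATP generated from ADP (0.1 mM) and PEP (0.5 mM) by 0.1 nM LmPK over 1 h at room temperature (pH 7.2 imidazole buffer) was detected by coupled luciferase luminescence. Values were normalized to uninhibited and no-enzyme wells.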
HCMV antiviral = human cytomegalovirus inhibition; hit rate 4.5% among 410,000; AID 1259415; HFF cells, HCMV-luciferase reporter, 72 h; stronger effect = lower value; activity change, negative = inhibition, % at 57.5 µM; in the data active means activity change below about -60%; inconclusive means no clear call, values can overlap the other calls; inactive means above about -39%
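Inhibition of viral replication was scored as loss of reporter luminescence in HFFs infected with HCMV-luciferase (MOI 1 PFU/cell) for 72 h; compounds tested at 2 doses, normalized to buffer and Salinomycin controls.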
* marks the source's active call; other numbers are inactive results; i = inactive; ? = inconclusive; nt = not tested or not shown; [ ] = remark or other dose. Hits are enriched below; roughly 5% of the tested compounds scored in any of these assays. Unless noted, the call rests on the fitted dose curve; in most records, active means well fitted curve in the direction sought with a large enough effect; inconclusive means small, poorly fitted or top-dose-only effect, or another doubt; inactive means no such curve, though single readings can be large; an effect the other way counts as inactive or inconclusive. On the % scale 0 is the no-effect control and ±100 the full control effect.

SMILES	VACV Venus inh	Tb PYK inh	VACV mCherry inh	LmPK inhibitor	HCMV antiviral
CCOC(=O)C(=Cc1ccc(F)cc1)C(=O)OCC	nt	nt	nt	-3%	nt
CCOc1ccc(-n2c(=O)c3sccc3n(CC(=O)NC3CCCCC3)c2=O)cc1	-11%	0%	-5%	-6%	0
COc1ccc(-n2nc(C(=O)Nc3ccc(OC)c(OC)c3)c3c4ccccc4n(C)c3c2=O)cc1	-19%	1%	i	5%	-64*
CCOC(=O)N1CCN(C(=S)NC(=O)c2ccc(F)c(F)c2)CC1	-11%	-5%	-9%	-13%	-89*
O=C(CN(C(=O)c1csnn1)c1ccc(F)c(Cl)c1)NCc1ccccc1	-9%	7%	-11%	8%	9
C=CCC[C@H](Cc1ccc(F)cc1)C(=O)OC[C@@H](Cc1c[nH]c2ccccc12)NC(=O)[C@H](CC=C)CC(=O)NCCO	?	-6%	?	nt	6
CC(C)=CCC/C(C)=C/CNC(=O)C[C@H]1C[C@H](C(=O)N2CCOCC2)[C@@]2(CCC3CCCC3)c3[nH]c4cc(CCC(=O)N(C)C)ccc4c3CCN2C1=O	?	5%	?	nt	-108*
COCCCNC(=O)CC1C[C@H](C(=O)N(C(C)C)C(C)C)[C@@]2(C)c3[nH]c4ccc(OC)cc4c3CCN2C1=O (stereo partly specified)	-21%	18%	?	nt	0
CCCC(=O)C1=C(c2ccc(C)c(C)c2)N(C(=O)CCC)n2c(CC)nnc2S1	?	-10%	?	nt	-76*
O=c1c(-c2ccccc2)nc2ccccc2n1C(CCc1ccccc1)c1nc2ccccc2[nH]1 (stereo unspecified)	15%	nt	i	nt	-67*
CCOC(=O)C1CCCN(S(=O)(=O)c2cc(C(=O)OC)n(C)c2)C1 (stereo unspecified)	-8%	-3%	-26%	-4%	-60*
COCC(C)n1c(SCC(=O)Nc2c(C)n(C)n(-c3ccccc3)c2=O)nc2ccccc2c1=O (stereo unspecified)	nt	0%	nt	nt	0
CCOC(=O)N1CCN(C(=O)CSc2nnc(-c3ccc(C)c(C)c3)o2)CC1	?	3%	10µM*	3%	-17
CCN(CC)CCC(=O)N1c2ccccc2Sc2ccc(Cl)cc21	-21%	0%	-11%	nt	?
CC(C)n1c(SCC(=O)Nc2ccc(F)cc2)nc2c(oc3ccccc32)c1=O	-9%	-2%	-6%	nt	-19
COc1cc(C(=O)NNC(=O)COc2ccc(C)cc2)ccc1OCC(=O)N1CCOCC1	nt	-5%	nt	nt	-34
C=C1C(=O)C23C(O)C1CCC2C12CCCC(C)(COC(C)=O)C1C(O)C3(O)OC2 (stereo unspecified)	4µM*	?	2.5µM*	nt	-2
C[C@@H](NC(=O)C[C@@H]1C[C@@H]2c3cc(NS(=O)(=O)c4ccc(F)cc4)ccc3O[C@@H]2[C@@H](CO)O1)c1ccccc1	-17%	-10%	-9%	nt	2
Cc1c(CCNC(=O)c2ccco2)sc2nc(-c3ccc(F)cc3)nn12	-14%	4%	i	nt	-19
COc1cc(/C=C(\C#N)c2nc3ccc(C)cc3[nH]2)ccc1OCc1ccc(C)cc1	?	8%	?	nt	3
Cc1cc(NS(=O)(=O)c2ccc(NC(=O)c3ccc(F)cc3)cc2)nc(C)n1	nt	-6%	nt	nt	39
CCOC(=O)c1cnc2ccc(C)cc2c1Nc1ccc(N(CC)CC)cc1	?	4%	?	nt	-106*
C=CCc1cccc(/C=N/NC(=O)c2ccccc2Br)c1O	nt	-5%	nt	8%	-99*
O=C1CC(c2ccc(O)cc2)Oc2cc(O)cc(O)c21 (stereo unspecified)	-20%	1%	-12%	2%	28
CC(C)(C)c1ccc(C(O)CCCN2CCC(C(O)(c3ccccc3)c3ccccc3)CC2)cc1 (stereo unspecified)	11µM*	0%	13µM*	4%	-24
SMILES	VACV Venus inh	Tb PYK inh	VACV mCherry inh	LmPK inhibitor	HCMV antiviral
CCc1cccc2c(C(=O)C(F)(F)F)cn(CC(=O)NCC3CCCO3)c12 (stereo unspecified)	-7%	-4%	i	8%	-12
Cc1ccc(/C=C2\SC(=S)N(CCCC(=O)Nc3ccccc3C(=O)O)C2=O)cc1	nt	4%	nt	-2%	?
O=C(CCl)N(Cc1cc(=O)[nH]c2ccccc12)c1ccccc1	?	5%	?	2%	-100*
O=C(O)CC(Cc1ccc(Cl)cc1)C(=O)Nc1ccccc1 (stereo unspecified)	nt	1%	nt	1%	48
CC(C)C(=O)N1CCCC1(C)C(=O)Nc1ccc2c(c1)OCO2 (stereo unspecified)	-2%	-13%	0%	nt	nt
O=C(Nc1cccnc1)c1ccc(NC(=O)c2ccco2)cc1	-4%	5%	-18%	-4%	-103*
COc1ccc(CCNC(=O)Cc2cccs2)cc1OC	-3%	0%	i	1%	12
COc1ccc(CCNC(=O)C23CCC(C)(C(=O)O2)C3(C)C)cc1OC (stereo unspecified)	nt	1%	nt	1%	16
